This is a sample that favours compounds with a hit; in the whole collection about 2.1% have one here.
TDP-43 yeast inh – rescues yeast growth from TDP-43 toxicity; TDP-43 expressing yeast growth rescue, BacTiter-Glo, 24 h; 410,000 tested, 1.8% active; Potency, µM (highest dose often 46.1 µM), for inactives: top-dose growth rescue (activation), actives largely listed as activators; note: % of control where 0% means no effect; nearly all actives have a fitted effect of over 50% in size
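Luminescence from BacTiter-Glo reports growth of TDP-43-expressing yeast after 24 hr at 30 deg C with compound. Cells were raffinose-pregrown to mid-log, then seeded in galactose medium at OD600=0.02.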
FUS suppressor – suppressors of FUS proteinopathy in yeast; S. cerevisiae FUS-expressing, growth rescue, OD600, 24 h; Potency, µM (series often up to 76.6 µM), hits mostly activators; 390,000 tested, 0.24% active; AID 1347120;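 note: plate controls were DMSO vehicle for no effect and reference control for full effect; nearly all actives have a fitted effect of over 55% in size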
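Cultures pregrown in 2.5% raffinose medium are shifted to minimal medium containing 2% galactose to express toxic FUS. Compounds are tested at several concentrations. After 24hr at 30C, growth is quantified at 600 nm absorbance.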
aSyn yeast inh – alpha-synuclein toxicity inhibition in yeast | Yeast expressing alpha-synuclein, growth rescue, BacTiter-Glo, 24 h | 370,000 tested, 0.14% active | Potency, µM (titrated, usually from 46.1 µM), for inactives: at the top dose growth rescue (activation), hits mostly activators; note: % of control where 0% means no effect; nearly all actives have a fitted effect of over 65% in size
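Screening used galactose-induced yeast with toxic alpha-synuclein levels, exposed to compound for 24 hr at 30 deg C. Cell growth, read with BacTiter-Glo luminescence, gave the measured signal.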
Abeta rescue – compounds reversing amyloid beta toxicity in yeast; yeast expressing A-beta42, growth rescue, OD600, 48 h; response scale: 0% DMSO, 100% iron-clioquinol control; 410,000 tested, 0.063% active; Potency, µM (highest dose often 46.1 µM), hits mostly activators; note: nearly all actives have a fitted effect of over 55% in size
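Yeast growth medium received pinned compounds, then yeast cells expressing toxic A-beta were added; plates incubated at 30 C for 48 hr. Growth read as absorbance at 600 nm, normalized to DMSO and equimolar FeCl3 plus clioquinol controls.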
Starred values were filed as active, the others as inactive; [ ] = remark or other dose. Calls come from the whole dose curve; as a rule, active = well fitted curve in the direction sought with a large enough effect; inconclusive = small, poorly fitted or top-dose-only effect, or another doubt; inactive = no such curve, though single readings can be large; an effect the other way counts as inactive or inconclusive. Potency is the fitted concentration of half-maximal effect.

For CC12CCC(=O)C=C1CCC1C2CCC2(C)C(O)CCC12 (stereo not given) the results were TDP-43 yeast inh 27%, FUS suppressor inactive, aSyn yeast inh -1% and Abeta rescue inactive.
For COc1ccc(/C=N/N=C(/N)N[N+](=O)[O-])c(OC)c1 the results were TDP-43 yeast inh 14%, FUS suppressor inactive, aSyn yeast inh 1% and Abeta rescue inactive.
`Cn1ccc2c(-c3ccc(F)nc3)cc3c(c21)C1CCC3C1` (stereo not given) gave TDP-43 yeast inh inconclusive, FUS suppressor inactive, aSyn yeast inh -22% and Abeta rescue inactive.
Screening N[C@@H](Cn1ccc(=O)[nH]c1=O)C(=O)O returned aSyn yeast inh -3%.
COc1ccc(C(=O)C(C)(C)NO)cc1 was read as TDP-43 yeast inh 11µM*, FUS suppressor inactive, aSyn yeast inh inconclusive and Abeta rescue inconclusive.
Screening C=C(COC(=O)CCC(=O)O)CC1CC(O)[C@]2(C)OC3CC4OC5C[C@]6(C)O[C@]7(C)CCC8OC9C[C@]%10(C)OC%11C(C)=CC(=O)OC%11CC%10OC9C[C@@H](C)C8OC7CC6O[C@]5(C)C/C=C\C4OC3CC2O1 (stereo not given in full) returned TDP-43 yeast inh 14%, FUS suppressor 7.1µM*, aSyn yeast inh -1% and Abeta rescue inactive.
Screening CC(C)(C)c1ccc(OCCON2C(=O)CCC2=O)c(Cl)c1 returned TDP-43 yeast inh 13µM*, FUS suppressor inactive, aSyn yeast inh 1% and Abeta rescue inactive.
`CCC(=NCc1ccc2c(c1)OCO2)c1c(O)n(C2CCCCC2)c(=O)[nH]c1=O` gave TDP-43 yeast inh 20µM*, FUS suppressor inactive, aSyn yeast inh 1% and Abeta rescue inactive.
Screening O=c1oc2ccccc2c(O)c1[C@H]1c2ccc(O)cc2Oc2c1c(=O)oc1ccccc21 returned TDP-43 yeast inh 5.6µM*, FUS suppressor inactive, aSyn yeast inh 0.56µM* and Abeta rescue inactive.
`N#CCCN` gave aSyn yeast inh -7%.
`Cc1ccc(-c2nc(CN3C(=O)CN=C(c4ccccc4)c4ccccc43)c(C)o2)cc1` gave TDP-43 yeast inh 5%[9.22 µM], FUS suppressor inactive and Abeta rescue inactive.
CCC(=O)Nc1ccc(C(=O)NNC(=O)c2cc([N+](=O)[O-])cc([N+](=O)[O-])c2)cc1 was read as TDP-43 yeast inh -23%, FUS suppressor inactive, aSyn yeast inh -1% and Abeta rescue inactive.
For S=C(NCCc1ccccc1)N1Cc2cc(N3CCCCC3)ccc2-n2nncc2C1 the results were TDP-43 yeast inh 35µM*, FUS suppressor inconclusive, aSyn yeast inh 12% and Abeta rescue inactive.
For CCN(CC)C(=O)c1ccc2c(c1)C1C(Cl)C(Sc3ccccc3[N+](=O)[O-])CC1C(C(=O)O)N2 (stereo not given) the results were TDP-43 yeast inh -34%, FUS suppressor 40µM*, aSyn yeast inh -23% and Abeta rescue inactive.
For C[C@@H]1CN([C@H](C)CO)C(=O)c2cc(Br)cnc2O[C@H]1CN(C)C(=O)Cc1ccncc1 the results were TDP-43 yeast inh 10%, FUS suppressor inactive, aSyn yeast inh inconclusive and Abeta rescue inactive.
CC(=O)OCC12CC(OC(=O)CC(C)C)C(C)=CC1OC1C(O)C(OC(C)=O)C2(C)C12CO2 (stereo not given) was read as TDP-43 yeast inh 1.8µM*, aSyn yeast inh inconclusive and Abeta rescue inactive.
O=S(=O)(NC1CCCC1)OCC(Cl)(Cl)Cl was read as TDP-43 yeast inh 12%, FUS suppressor inactive, aSyn yeast inh -4% and Abeta rescue inactive.
`O=C1N(c2ccc(Cl)cc2)C(c2cccnc2)N2CCCN12` (stereo not given) gave TDP-43 yeast inh 35µM*, FUS suppressor inactive, aSyn yeast inh inconclusive and Abeta rescue inactive.
`Cc1cccc(NC(=O)c2cc3c(=O)n4ccccc4nc3n2C)c1C` gave TDP-43 yeast inh inconclusive, FUS suppressor inactive and Abeta rescue inactive.
`C/C(=N\NC(N)=S)C12CC3CC(CC(C3)C1)C2` gave TDP-43 yeast inh 14µM*, FUS suppressor inactive, aSyn yeast inh 6% and Abeta rescue inconclusive.
`CCCCCCCCC(c1nc2cc(C)c(C)cc2[nH]1)n1c(=O)c(-c2ccccc2Br)nc2ccccc21` (stereo not given) gave TDP-43 yeast inh -12%, FUS suppressor inactive, aSyn yeast inh inconclusive and Abeta rescue inactive.
`O=C(CCC1N=C2c3ccccc3N=C(SCc3cccc(Cl)c3)N2C1=O)N1CCN(c2ccccc2)CC1` (stereo not given) gave TDP-43 yeast inh inconclusive, FUS suppressor inconclusive and Abeta rescue inactive.
COC(=O)c1ccc(COC(=O)c2nn(C)c(=O)c3ccccc23)cc1 was read as TDP-43 yeast inh 0%, FUS suppressor inactive, aSyn yeast inh inconclusive and Abeta rescue inactive.
`CCC(=O)c1cn(Cc2ccccc2C#N)c2ccccc12` gave TDP-43 yeast inh 25µM*, FUS suppressor inactive, aSyn yeast inh 5% and Abeta rescue inactive.
`CC(C)(C)C(=O)c1cn(Cc2ccccc2)c2ccccc12` gave TDP-43 yeast inh 13µM*, FUS suppressor inactive, aSyn yeast inh 0% and Abeta rescue inactive.
`CCC(c1nnnn1-c1ccc2c(c1)OCCO2)N1CCC(n2c(=O)[nH]c3ccccc32)CC1` (stereo not given) gave TDP-43 yeast inh 16%, FUS suppressor inactive, aSyn yeast inh -13% and Abeta rescue inactive.
`CC1(C)N([O])C(c2ccc(C(=O)O)cc2)=[N+]([O-])C1(C)C` gave aSyn yeast inh -5%.
Screening COc1ccc(Cl)cc1NC(=O)CCn1c(=O)oc2ccccc21 returned TDP-43 yeast inh 13µM*, FUS suppressor inactive, aSyn yeast inh 8% and Abeta rescue inactive.
CN(CC1COc2ccccc2O1)c1nc(-c2cccnc2)nc2ccccc12 (stereo not given) was read as TDP-43 yeast inh 8.9µM*, FUS suppressor inactive, aSyn yeast inh -16% and Abeta rescue inactive.
`O=C(c1ccc2c(c1)N(Cc1ccc(F)cc1)C(=O)c1ccccc1S2)N1CCC2(CC1)OCCO2` gave TDP-43 yeast inh 27%, FUS suppressor inactive and Abeta rescue inactive.
O=C(c1ccco1)c1cn(Cc2ccccc2)c2ccccc12 was read as TDP-43 yeast inh 22µM*, FUS suppressor inactive, aSyn yeast inh 5% and Abeta rescue inactive.

Screening results from PubChem BioAssay.
